Results on ten compounds are retold here after ChEMBL document CHEMBL3988442, “University of Dundee, Small-Polar-MMV Screening Library” (2021).

Molecules are shown by their SMILES. Where “and” joins values, the source holds several entries; their conditions need not be identical. Equal entries are not always repeated. For part of these data: Results with a measured potency or affinity are listed apart.

What all share (set-up): scale not given: direction of the effect not stated beside the values
Assay [1] addresses Protein translocase subunit SecA (Escherichia coli (strain K12)) (UniProt P10408). Description: Assay to Identify E. coli SecA ATPase Inhibitors. Format: functional. The following applies: 30 µM.
Assay [2] concerns the target T1, Ubiquitin-activating enzyme e1, putative (Leishmania donovani (strain BPK282A1)) (UniProt E9BSI1).
T1 sequence (whole entry): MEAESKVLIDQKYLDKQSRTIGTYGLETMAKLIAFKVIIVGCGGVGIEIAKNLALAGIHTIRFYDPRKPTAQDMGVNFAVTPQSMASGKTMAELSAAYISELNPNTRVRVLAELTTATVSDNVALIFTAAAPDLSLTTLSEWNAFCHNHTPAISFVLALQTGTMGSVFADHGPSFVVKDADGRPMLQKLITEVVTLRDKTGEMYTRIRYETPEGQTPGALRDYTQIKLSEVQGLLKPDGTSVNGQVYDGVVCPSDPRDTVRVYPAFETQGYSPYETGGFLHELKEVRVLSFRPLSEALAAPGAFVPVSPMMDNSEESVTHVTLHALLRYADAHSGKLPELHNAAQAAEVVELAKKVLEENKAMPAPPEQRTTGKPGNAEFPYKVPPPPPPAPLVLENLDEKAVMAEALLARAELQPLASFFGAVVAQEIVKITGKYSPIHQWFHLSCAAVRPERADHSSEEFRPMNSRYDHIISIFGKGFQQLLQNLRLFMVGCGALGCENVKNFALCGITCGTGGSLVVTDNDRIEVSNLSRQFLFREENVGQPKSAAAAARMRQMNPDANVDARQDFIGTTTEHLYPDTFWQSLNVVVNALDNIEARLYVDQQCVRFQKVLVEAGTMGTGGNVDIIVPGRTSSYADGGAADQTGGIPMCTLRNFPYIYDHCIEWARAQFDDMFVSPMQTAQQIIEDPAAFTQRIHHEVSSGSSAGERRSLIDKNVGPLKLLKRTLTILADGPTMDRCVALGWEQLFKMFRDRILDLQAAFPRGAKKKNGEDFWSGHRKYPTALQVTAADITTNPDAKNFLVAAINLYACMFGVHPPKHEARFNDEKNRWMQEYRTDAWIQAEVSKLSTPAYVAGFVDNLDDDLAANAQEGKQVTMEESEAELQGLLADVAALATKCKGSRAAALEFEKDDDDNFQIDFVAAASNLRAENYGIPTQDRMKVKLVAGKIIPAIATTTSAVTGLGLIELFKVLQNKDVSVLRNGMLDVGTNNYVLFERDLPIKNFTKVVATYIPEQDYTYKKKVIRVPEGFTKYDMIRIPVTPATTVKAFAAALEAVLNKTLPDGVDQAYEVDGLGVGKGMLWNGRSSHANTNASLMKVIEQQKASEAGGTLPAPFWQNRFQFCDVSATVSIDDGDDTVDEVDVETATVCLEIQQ
Description: Leishmania donovani Ubiquitin Activating Enzyme (LdE1). Format: functional. The following applies: 30 µM.

The target in assay [3] is AMP-activated protein kinase, AMPK (Homo sapiens) (UniProt P54646+O43741+P54619+Q9UGJ0+Q9Y478+Q13131+Q9UGI9). Description: AMP-dependent Kinase enzyme assay. An in vitro enzyme assay that detects ADP turnover that is directly proportional to AMPK activity. This uses naive AMPK that is activated during the assay with MK-8722. Format: functional. The following applies: 30 µM.

Assay [4] addresses Sialic acid-binding Ig-like lectin 9 (Homo sapiens) (UniProt Q9Y336). The assay is described as follows: Hs-Siglec9 ALPHAscreen SOP 20170721. The following applies: 10 µM. On the technique in general: Alpha assays give light when donor and acceptor beads are brought close together.
Assay [5] concerns Trypanosoma cruzi. The assay is described as follows: Trypanosoma cruzi phosphomannomutase and mannose-1-phosphate guanylyltransferase assay. Type of assay: functional. The following applies: 10 µM.
Assay [6] has as its target T2, Arginase-2, mitochondrial (Homo sapiens) (UniProt P78540).
T2 sequence (whole entry): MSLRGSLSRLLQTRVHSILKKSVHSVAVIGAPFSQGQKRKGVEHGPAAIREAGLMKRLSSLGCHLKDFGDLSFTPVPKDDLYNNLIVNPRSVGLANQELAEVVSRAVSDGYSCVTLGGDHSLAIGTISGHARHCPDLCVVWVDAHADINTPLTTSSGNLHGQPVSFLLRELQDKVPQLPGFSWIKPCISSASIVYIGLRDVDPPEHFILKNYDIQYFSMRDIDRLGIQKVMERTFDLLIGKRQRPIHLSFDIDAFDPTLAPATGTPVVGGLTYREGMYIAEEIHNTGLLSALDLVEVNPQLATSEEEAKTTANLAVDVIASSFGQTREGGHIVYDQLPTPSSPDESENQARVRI
Description: in vitro enzyme assay to detect the production of urea directly proportional to the activity of Arginase II. Also: in the data most compounds retested in dose-response had high values. Type of assay: functional. The following applies: 33.3 µM.

The target of assay [7] is T3, Proteasome subunit beta (Trypanosoma cruzi) (UniProt O96673).
T3 sequence (whole entry): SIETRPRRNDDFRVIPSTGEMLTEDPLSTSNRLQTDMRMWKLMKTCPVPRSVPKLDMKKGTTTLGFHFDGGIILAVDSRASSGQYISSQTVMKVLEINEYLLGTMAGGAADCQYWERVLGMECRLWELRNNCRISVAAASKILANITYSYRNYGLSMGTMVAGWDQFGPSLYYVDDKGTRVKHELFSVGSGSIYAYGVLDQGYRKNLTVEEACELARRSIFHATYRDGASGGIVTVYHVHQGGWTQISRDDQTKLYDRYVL
The assay is described as follows: Trypanosoma cruzi proteasome chymotrypsin-like activity (TcProtChymo) assay. Also: in the data most compounds retested in dose-response had high values. Type of assay: functional. The following applies: 9.37 µM.

In assay [8] the test system is N/A. The assay is described as follows: Trypanosoma cruzi proteasome luciferase counter-screen. Type of assay: functional. The following applies: 9.37 µM.
The species entered for assay [9] is Homo sapiens. Description: To identify inhibition of the IFN signalling (Jak-Stat) pathway via expression of an eGFP reporter gene under the control of an IFN-stimulated response element (ISRE) containing MxA promoter. Format: functional. The following applies: 30 µM.
Assay [10] concerns the target T4, Tyrosyl-tRNA synthetase, putative (Trypanosoma cruzi (strain CL Brener)) (UniProt Q4DSP6).
T4 sequence (whole entry): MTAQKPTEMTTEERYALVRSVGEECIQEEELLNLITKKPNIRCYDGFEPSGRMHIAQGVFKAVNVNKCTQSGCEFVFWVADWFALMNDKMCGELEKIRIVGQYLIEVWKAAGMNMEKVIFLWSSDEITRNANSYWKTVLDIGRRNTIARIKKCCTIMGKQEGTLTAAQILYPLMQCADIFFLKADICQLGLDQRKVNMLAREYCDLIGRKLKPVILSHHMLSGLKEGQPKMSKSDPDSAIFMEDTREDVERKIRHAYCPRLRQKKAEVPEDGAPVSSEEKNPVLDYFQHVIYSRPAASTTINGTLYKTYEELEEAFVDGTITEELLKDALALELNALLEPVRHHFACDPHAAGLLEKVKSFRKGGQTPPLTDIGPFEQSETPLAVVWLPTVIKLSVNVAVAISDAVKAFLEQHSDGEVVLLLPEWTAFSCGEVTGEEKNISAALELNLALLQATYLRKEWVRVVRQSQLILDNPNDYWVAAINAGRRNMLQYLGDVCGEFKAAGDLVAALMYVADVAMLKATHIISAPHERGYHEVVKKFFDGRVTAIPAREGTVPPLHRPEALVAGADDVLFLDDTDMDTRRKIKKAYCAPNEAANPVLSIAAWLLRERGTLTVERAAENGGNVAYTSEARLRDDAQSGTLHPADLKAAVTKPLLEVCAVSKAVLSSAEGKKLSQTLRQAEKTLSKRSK
The assay is described as follows: Trypanosoma cruzi tyrosyl tRNA synthetase (TcYRS) _High Tyrosine SOP. Also: in the data most compounds retested in dose-response had high values. The following applies: 30 µM. Type of assay: functional.

In assay [11] the target is T4, Tyrosyl-tRNA synthetase, putative (Trypanosoma cruzi (strain CL Brener)). Description: Trypanosoma cruzi tyrosyl tRNA synthetase (TcYRS) SOP. Format: functional. The following applies: 30 µM.
Assay [12] has as its target Chromo domain-containing protein 1 (Saccharomyces cerevisiae (strain ATCC 204508 / S288c) (Baker's yeast)) (UniProt P32657). The assay is described as follows: ScCHD-1 Enzyme Inhibition Assay. Also: in the data most compounds retested in dose-response had high values. Format: functional. The following applies: 30 µM.

Protein translocase subunit SecA (Escherichia coli (strain K12)), sequence (P10408 whole entry): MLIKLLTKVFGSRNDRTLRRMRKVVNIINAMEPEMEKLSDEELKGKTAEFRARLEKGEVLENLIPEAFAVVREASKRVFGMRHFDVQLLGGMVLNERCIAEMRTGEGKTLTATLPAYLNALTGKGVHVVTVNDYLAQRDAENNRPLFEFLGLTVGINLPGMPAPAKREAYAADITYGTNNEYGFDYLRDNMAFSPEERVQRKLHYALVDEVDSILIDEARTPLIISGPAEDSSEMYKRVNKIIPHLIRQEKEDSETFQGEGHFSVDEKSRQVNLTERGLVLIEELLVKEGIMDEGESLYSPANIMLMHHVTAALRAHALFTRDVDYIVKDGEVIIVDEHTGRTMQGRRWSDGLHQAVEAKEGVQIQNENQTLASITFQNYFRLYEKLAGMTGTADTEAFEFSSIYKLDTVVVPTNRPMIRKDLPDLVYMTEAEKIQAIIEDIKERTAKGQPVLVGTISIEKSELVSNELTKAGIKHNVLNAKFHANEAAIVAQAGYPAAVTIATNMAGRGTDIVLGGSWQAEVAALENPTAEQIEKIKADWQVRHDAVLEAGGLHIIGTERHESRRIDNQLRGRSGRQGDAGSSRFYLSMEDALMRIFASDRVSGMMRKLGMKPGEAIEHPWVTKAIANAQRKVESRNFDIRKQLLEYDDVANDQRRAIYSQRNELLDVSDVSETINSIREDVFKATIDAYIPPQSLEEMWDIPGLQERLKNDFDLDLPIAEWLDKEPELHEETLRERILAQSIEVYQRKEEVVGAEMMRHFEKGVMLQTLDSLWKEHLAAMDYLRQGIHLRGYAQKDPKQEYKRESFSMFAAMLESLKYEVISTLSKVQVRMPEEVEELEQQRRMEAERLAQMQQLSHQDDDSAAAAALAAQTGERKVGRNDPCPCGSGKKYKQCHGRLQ
Chromo domain-containing protein 1 (Saccharomyces cerevisiae (strain ATCC 204508 / S288c) (Baker's yeast)), sequence (P32657 whole entry, the tested form may be a part): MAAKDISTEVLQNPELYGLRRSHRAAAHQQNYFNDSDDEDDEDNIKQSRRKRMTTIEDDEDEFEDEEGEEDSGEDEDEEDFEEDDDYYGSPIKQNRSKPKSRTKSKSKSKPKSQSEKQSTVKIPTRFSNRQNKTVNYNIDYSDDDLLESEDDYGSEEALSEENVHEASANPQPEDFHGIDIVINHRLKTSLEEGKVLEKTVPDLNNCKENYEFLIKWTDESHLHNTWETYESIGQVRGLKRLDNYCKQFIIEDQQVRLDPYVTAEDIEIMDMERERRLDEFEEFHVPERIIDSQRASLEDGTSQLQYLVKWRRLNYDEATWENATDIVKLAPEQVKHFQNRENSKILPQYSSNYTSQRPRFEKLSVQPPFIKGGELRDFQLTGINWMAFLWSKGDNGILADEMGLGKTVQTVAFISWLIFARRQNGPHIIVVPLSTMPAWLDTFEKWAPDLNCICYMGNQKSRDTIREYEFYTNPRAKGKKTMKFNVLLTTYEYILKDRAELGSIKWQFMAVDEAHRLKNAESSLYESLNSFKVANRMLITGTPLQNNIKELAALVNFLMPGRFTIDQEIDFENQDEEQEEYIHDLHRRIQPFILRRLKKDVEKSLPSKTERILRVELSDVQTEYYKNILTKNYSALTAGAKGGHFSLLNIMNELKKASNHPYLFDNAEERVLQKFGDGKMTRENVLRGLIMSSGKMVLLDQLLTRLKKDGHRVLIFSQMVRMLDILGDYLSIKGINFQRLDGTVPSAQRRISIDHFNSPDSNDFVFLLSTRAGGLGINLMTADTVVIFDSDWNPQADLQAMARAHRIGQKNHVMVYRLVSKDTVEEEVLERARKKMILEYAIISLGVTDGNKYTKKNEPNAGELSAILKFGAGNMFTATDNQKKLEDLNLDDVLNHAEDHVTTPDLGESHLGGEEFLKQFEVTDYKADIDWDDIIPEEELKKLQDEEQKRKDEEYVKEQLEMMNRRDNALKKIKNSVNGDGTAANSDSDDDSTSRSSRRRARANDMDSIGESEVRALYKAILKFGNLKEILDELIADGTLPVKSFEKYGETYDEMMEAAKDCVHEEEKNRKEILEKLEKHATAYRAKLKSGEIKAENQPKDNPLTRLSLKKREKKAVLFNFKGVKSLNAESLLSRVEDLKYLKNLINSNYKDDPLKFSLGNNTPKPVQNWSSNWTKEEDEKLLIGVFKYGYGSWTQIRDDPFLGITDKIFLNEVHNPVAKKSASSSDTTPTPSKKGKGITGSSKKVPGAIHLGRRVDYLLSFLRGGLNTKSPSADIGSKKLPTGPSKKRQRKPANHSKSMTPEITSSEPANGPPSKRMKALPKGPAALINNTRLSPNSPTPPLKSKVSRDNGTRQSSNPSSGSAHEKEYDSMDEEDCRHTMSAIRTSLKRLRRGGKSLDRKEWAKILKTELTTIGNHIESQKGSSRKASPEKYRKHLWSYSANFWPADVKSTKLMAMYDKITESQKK
Sialic acid-binding Ig-like lectin 9 (Homo sapiens), sequence (Q9Y336 whole entry): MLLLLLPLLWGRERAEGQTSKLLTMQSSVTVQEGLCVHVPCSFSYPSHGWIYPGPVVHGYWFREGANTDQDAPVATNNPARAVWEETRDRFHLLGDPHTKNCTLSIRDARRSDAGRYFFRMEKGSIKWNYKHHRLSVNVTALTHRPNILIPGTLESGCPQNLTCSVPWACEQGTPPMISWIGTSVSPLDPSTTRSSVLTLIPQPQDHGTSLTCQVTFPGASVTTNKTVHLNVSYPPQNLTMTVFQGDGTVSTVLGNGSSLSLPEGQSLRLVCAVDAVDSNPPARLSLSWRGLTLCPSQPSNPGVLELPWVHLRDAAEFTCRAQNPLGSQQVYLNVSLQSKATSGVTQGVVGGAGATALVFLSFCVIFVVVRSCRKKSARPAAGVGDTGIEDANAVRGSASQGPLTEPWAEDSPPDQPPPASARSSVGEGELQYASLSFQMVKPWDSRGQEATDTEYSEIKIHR

Regarding `CN(C(=O)Cc1ccc(NC(=O)NC2CCC2)cc1)c1ccccc1`, the Percent Effect in assay [1] was -9.26%; in assay [2], 5.26%; in assay [3] it was -0.53%; in assay [4], 9.14%; in assay [5] it was 4.58%; in [6] it was 0%. Moreover, the Percent Effect was 41.9% and 43.6% and 48.1% in assay [7]; 15.8% and 14.9% in assay [8]; 9.37% in assay [9]; 4.25% in assay [10]; 15.6% in assay [11]; -19% in [12].
`O=C(c1ccc(C2CCCO2)s1)N1Cc2ccccc2C1` (stereo not given): the Percent Effect in [1] was -2.89%; in assay [2], -2.7%; in assay [3], -1.29%; in [4] it was 1.79%; in assay [5] it was -4.25%; in [6], -2.86%. Further, the Percent Effect is 55.5% and 35.5% and 40.2% in assay [7]; 23.5% and 18.5% in assay [8]; -5.94% in assay [9]; -2.65% in assay [10]; 0% in assay [11]; 2.95% in [12].
With `O=C(c1cn(-c2ccccc2Cl)nn1)N1CCCSCC1`, the Percent Effect is -4.85% in assay [1]; 16.2% in assay [2]; -2.86% in assay [3]; 38.1% in [4]; 5.57% in [5]; 3.72% in assay [6]. Also, the Percent Effect in assay [7] is 49.8% and 55.2% and 47.1%; in [8], 26.3% and 26%; in assay [9], 0.244%; in [10], 2.15%; in assay [11] it was 16.1%; in [12], -4.55%.
As to `Cn1cccc1C(=O)N1CCC2(CC1)CN(c1cncnc1)C(=O)CO2`, the Percent Effect is -7.32% in assay [1]; -189% in assay [2]; -15.1% in [3]; -0.563% in assay [4]; -6.69% in [5]; -1.17% in assay [6]. For the same compound, the Percent Effect in [7] was 51% and 53.6% and 55.8%; in assay [8] it was 4.36% and 0.727%; in assay [9], 18.6%; in assay [10] it was -69.2%; in assay [11] it was -150%; in assay [12], -4.5%.
Consider `Cc1ccc(S(=O)(=O)N2CCc3nc(C4CCNCC4)ncc3C2)cc1`, for which the Percent Effect was -3.69% in assay [1]; 9.46% in [2]; -15.7% in [3]; 1.15% in [4]; 2.77% in [5]; -4.41% in [6]. Besides, the Percent Effect in [7] was 21.6% and 22.5% and 38.9%; in [8], 8.48% and 9.51%; in assay [9], 9.56%; in assay [10], 17.2%; in assay [11], 24.7%; in assay [12], -21.4%.
`O=C(CC1CN(Cc2ccccc2)CCO1)Nc1ccccc1F` (stereo not given): the Percent Effect in assay [1] is -4.53%; in [2] it was 21.6%; in assay [3], -4.08%; in assay [4], 3.88%; in assay [5], 2.15%; in assay [6], 4.17%. The Percent Effect in assay [7] is 64.1% and 65% and 65.1%; in assay [8], 32.6% and 32.9%; in [9], 4.52%; in assay [10], 8.91%; in assay [11] it was 15.8%; in assay [12] it was -1.97%.
In the case of `Cc1cnn(CC2CCCN2CC(=O)N(C)Cc2ccc(C)o2)c1` (stereo not given), the Percent Effect in [1] was -0.338%; in [2], 0%; in assay [3], -4.82%; in assay [4], 2.25%; in [5] it was 5.21%; in [6], 0.476%. Also, the Percent Effect in assay [7] was 34.4% and 30.7% and 30.2%; in [8], 12.9% and 15.3%; in assay [9], -9.55%; in assay [10], 5.82%; in [11], 7.32%; in assay [12], -2.6%.
Take `O=C(Nc1ccccn1)C1CC(=O)N(Cc2ccccn2)C1` (stereo not given): the Percent Effect in [1] is -2.05%; in assay [2], 15.8%; in assay [3] it was 1.82%; in assay [4], 8.62%; in assay [5], -4.97%; in assay [6], 2.37%. Also, the Percent Effect was 26.3% and 37.5% and 33.2% in assay [7]; 28% and 30% in assay [8]; -8.07% in assay [9]; 3.19% in [10]; 7.79% in assay [11]; -4% in assay [12].
Consider `Cc1ccc(-c2cc(C(=O)NC(C)C(=O)N3CCCCC3)on2)cc1` (stereo not given), for which the Percent Effect is -6.75% in assay [1]; 13.2% in assay [2]; 6.88% in assay [3]; 1.96% in assay [4]; 4.19% in assay [5]; 5.92% in assay [6]. The Percent Effect was 34.9% and 32.7% and 30.8% in assay [7]; 29.4% in assay [8]; 10.4% in assay [9]; 2.13% in assay [10]; 10.4% in assay [11]; -6.32% in [12].
Consider `O=C(O)c1ccc(F)c(S(=O)(=O)Nc2ccc(-n3cccn3)c(Cl)c2)c1`, for which the Percent Effect is -5.92% in assay [1]; -2.67% in assay [2]; -7.61% in assay [3]; -0.566% in [4]; -2.63% in [5]; 0% in assay [6]. For the same compound, the Percent Effect in assay [7] is 16.3% and 16.5% and 41.1%; in [8], 15.6% and 20.6%; in assay [9], -13.3%; in [10], -1.64%; in assay [11], 1.24%; in [12], -4.16%.
